Compounds without any hit were thinned out: in the full panel of roughly 83,000, 20% have a hit.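 Single-dose data. Exposure time 48 hours. Values below 10 considered active.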 A number with no mark means an inactive call. Active and inactive are the calls of the source.

The assay deals with IGROV1 ovarian. Kind of assay: NCI-60 one-dose screen, 48 h (100 = growth as untreated, 0 = no growth, -100 = all killed). The following applies: 10 µM unless noted.
Consider `CCN1CCN(CC(=O)Nc2nc3ccc(NCc4ccc(F)cc4)cc3s2)CC1`, for which the growth is 103%.

Regarding `CCOC(=O)c1c(C)nc2c(c1N)CC(=O)N2Cc1ccc(OC)cc1`, the growth is 46.4%.

On to `CCNC(=O)Oc1ccc(/C(=C(/C)Cc2ccc(OC)cc2)c2ccc(OCCN3CCCCC3)cc2)cc1`, for which the growth is 77.7%.

In the case of `C=C(C)[C@@H]1CCC[C@]2(C(=O)N3CCN(C)CC3)CC[C@]3(C)[C@@H](CC[C@@H]4[C@@]5(C)CC/C(=N\NC(=O)c6ccncc6)C(C)(C)[C@@H]5CC[C@]43C)[C@@H]12`, the growth was 82.7%.

With `CCCCCCCCCCCCCOC(=O)c1c(C)[nH]c(/C=C2\N=C(c3ccc[nH]3)C=C2OC)c1C`, the growth is 22%.

As to `COc1cccc(/C=C/C(=O)c2cccc(Nc3nc(Nc4ccccc4)nc(Nc4ccccc4)n3)c2)c1`, the growth is 77.5%.

On to `O=C(C1CCCCC1)[C@@H]1[C@]2(C(=O)NC3CCCCC32)[C@@H]2CCCN2[C@@]12C(=O)NC1CCC(Cl)CC12` (some centres not stated), for which the growth is -70.3% [100 µM] (active).

As for `N#C/C(=C\c1ccc(-c2cccc(C(F)(F)F)c2)o1)c1ccccc1`, the growth is 59.9%.

Take `COc1cc(C(=O)n2nc(N3CCOCC3)c3cc(-n4cccc4)ccc32)cc(OC)c1OC`: the growth is 68%.

Take `COC(=O)c1c2c(c(C)[n+]([O-])c1C)C(=O)C(NCc1ccc(OC)cc1)=CC2=O`: the growth is 8.2% (active).

With `CC1=C(CCC(C)NCc2ccc(OCCCN3CCCCC3)cc2)C(C)(C)CCC1` (configuration not stated), the growth was -36.6% (active).

With `CN1CCN(CCCOc2cccc3nc(Nc4ccc(F)c(F)c4)ccc23)CC1`, the growth was -12.4% (active).

Values taken from PubChem BioAssay (NCI).
